# Bioassay records (PubChem)
# An excerpt weighted towards active compounds, which were near 3.5% of everything screened.
# GPR151 activ: activates the human receptor GPR151 | PathHunter beta-arrestin GPR151 cells, luminescence | activation, % at 11.2 µM | 1% of 650,000 active | Q8TDV0; in the data active = activation above about 4.9%;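 also: 0% = median of compound wells and 100% = cells with positive control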
# FBW7 activator: activators of human E3 ligase FBW7; 0.13% of 650,000 active; normalized activity (activation), % at 26.1 µM; AlphaScreen FBW7–phospho-cyclin E peptide binding, activator screen; Q969H0; AID 1259310; in the data active = normalized activity above about 1.9%;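 also: purified mutant Fbw7 with reduced substrate affinity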
# TEAD-YAP block: TEAD-YAP interaction inhibition; 1.4% of 640,000 active; AID 1259422; inhibition, % at 9.12 µM; HEK-TIYL cells, TEAD-Gal4/YAP UAS-luciferase luminescence; in the data active = inhibition above about 32%;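 also: 0% = median of test compound wells and 100% = reference inhibitor wells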
# MITF primary: blocks human microphthalmia-associated transcription factor; O75030; AlphaScreen MITF homodimerization, bead proximity signal; 0.91% of 650,000 active; inhibition, % at 2.6 µM; in the data active = inhibition above about 50%;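 also: 0% = vehicle wells with protein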
# The depositor's hits bear a star; . = not tested or not shown.
SMILES,GPR151 activ,FBW7 activator,TEAD-YAP block,MITF primary
COc1ccc(/C=N/NC(=O)c2cccc(N3CCCC3=O)c2)cc1OC,0,0,-12,7
OC1CCN(c2ccc(Nc3nccc(-c4cncc(N5CCOCC5)c4)n3)cc2)CC1,0,0,62*,11
COc1ccc(NC(=O)c2ccc(NC(=O)c3cn(C)nc3OC)cc2)cc1Cl,1,0,-1,13
Oc1c(CN2CCCCC2)cc(COCc2ccccc2)c2cccnc12,0,-1,74*,98*
O=C1[C@@H]2CCCN2C(=O)[C@H]2CN(Cc3ccccc3Cl)CCN12,1,0,37*,6
COC(=O)C(Nc1ncccc1C)(OC)C(F)(F)F (centres undefined),1,1,-4,17
C=CCN1C(=Nc2cccnc2)SCC1(O)c1ccc(C)cc1 (centres undefined),0,0,25,15
O=C(Nc1ccc(F)cc1)c1ccc(Cl)c([N+](=O)[O-])c1,1,0,48*,19
COc1ccc(CNC(=O)c2cc3c(C)nc4ccccc4c3o2)c(OC)c1,0,0,34*,-9
Cc1ccc(/C=C(\NC(=O)c2ccccc2)C(=O)NCCc2cccc(F)c2)o1,0,0,1,-13
O=C(CSc1nc2ccccc2[nH]1)Nc1ccc(Cl)cc1O,-2,1,35*,12
O=C1CCCN1CCCNc1nc(Nc2nccc3ccccc23)nc2c1ncn2CCN1CCCC1=O,0,0,11,11
COCC(=O)Nc1nnc(SCC(=O)NC(C)(C)C)s1,0,0,-1,-20
Cc1ccc(-c2cc(C(=O)Nc3ccccc3Cl)c3ccccc3n2)cc1,0,0,2,15
CC(C)n1cnc2c(NCc3nc4ccccc4[nH]3)nc(Nc3nccc4ccccc34)nc21,0,1,43*,4
Oc1ccc(CCNc2nc(Nc3ccccn3)nc3c2ncn3-c2ccccc2)cc1,1,0,34*,-9
NC(=O)CSc1nc2sc3c(c2c(=O)n1-c1cccc2ccccc12)CCCC3,0,0,38*,2
CCCCOc1ccc(CO)cc1OC,1,2.1*,-5,1
O=C1OC(=Nc2ccc([N+](=O)[O-])cc2)c2cccc3cccc1c23,-1,0,0,-5
COc1ccc(CCNC(=O)c2nnn(-c3ccc4c(c3)OCCO4)c2N)cc1OC,1,0,65*,5
OC[C@@H]1CCCN1c1ccnc2c(-c3ccccc3F)cnn12,-3,0,90*,-14
COC(=O)c1cc(C(=O)Nc2ccccc2Br)cc([N+](=O)[O-])c1,0,0,9,3
COc1cc(C(=O)Oc2ccc([N+](=O)[O-])c3cccnc23)cc(OC)c1OC,1,0,6,15
O=C(COc1ccc2ccccc2c1)Nc1c2c(nn1-c1ccc(F)cc1)CSC2,1,0,-12,-1
Nc1ccc(-c2nc3c(Cl)c(N)c(Cl)cc3[nH]2)cc1Cl,-3,0,-44,13
SMILES,GPR151 activ,FBW7 activator,TEAD-YAP block,MITF primary
Cc1ccccc1-n1c(O)c(/C=C2\C=CC=N2)c(=O)[nH]c1=O,-2,0,57*,9
CC(=O)c1cccc(NC(=O)COc2ccc(S(=O)(=O)NC3CCCC3)cc2)c1,0,0,4,-2
CCOC(=O)c1ccc(NC(=O)c2cccc(Oc3ccccc3)c2)cc1,1,0,48*,-7
O=C(Nc1nc2c(s1)CCCC2)c1ccccc1Cl,-8,0,45*,-6
CC/C(C)=N/NC(=O)c1n[nH]c2c1CCC2,4,0,43*,-23
Oc1ccc(Nc2nc(-c3ccc(Cl)cc3)cs2)cc1,0,.,.,-2
Cc1ccc(Nc2nc(-c3c(C)nc4cc(C)ccn34)cs2)c(C)c1,-1,0,42*,-1
COc1ccc(-n2c3c(cc(C(=O)Nc4cccc(F)c4)c2=O)C(=O)CCC3)cc1,-1,0,3,-7
Cc1cccc(C(=O)Nc2c(C(=O)N3CCCCC3)cnn2-c2ccccc2)c1,2,0,13,6
Cc1ncn(-c2ccc(Nc3nccc(Nc4cccc(N5CCOCC5)c4)n3)cc2)n1,5,-1,63*,0
CCC(C)NC(=O)c1cccc(I)c1 (centres undefined),1,0,-3,7
